Assay results as given in PubChem BioAssay (NCATS).
Records with an inconclusive call do not appear. Calls of active or inactive are those of the source. The call rests on the fitted dose curve; in most records, active means well fitted inhibition curve with a large enough effect; inconclusive means small, poorly fitted or top-dose-only effect; inactive means flat fitted curve, though single readings scatter.

Columns and labels:
Experiment in all cases: qHTS profiling for inhibitors of Plasmodium falciparum proliferation (AID 504749); further: nearly all actives have a fitted effect of over 60% in size
Conditions in all cases: P. falciparum in erythrocytes, SYBR Green DNA, 72 h; series mostly up to 28.7 µM
CP237 = tested on: CP237
How it was run: (§1)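 P. falciparum-infected erythrocytes (0.3% parasitemia, 2.5% hematocrit final) were exposed to compounds for 72 h at 37 C in 5% CO2, then lysed with SYBR Green buffer overnight at room temperature; parasite DNA fluorescence was normalized to artemisinin and DMSO controls.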

CP238 = tested on: CP238
How it was run: as §1

CP247 = tested on: CP247
How it was run: as §1

CP250 = tested on: CP250
How it was run: as §1

CP252 = tested on: CP252
How it was run: as §1

CP256 = tested on: CP256
How it was run: as §1

CP260 = tested on: CP260
How it was run: as §1

CP262 = tested on: CP262
How it was run: as §1

CP265 = tested on: CP265
How it was run: as §1

CP266 = tested on: CP266
How it was run: as §1

Measured: Potency
Potency means the concentration at half of the fitted maximal effect.

COc1cccc(CCc2ccccc2OCC(CN(C)C)OC(=O)CCC(=O)O)c1 (stereo unspecified)
active: CP237 1.12 µM | CP238 7.08 µM | CP247 5.62 µM | CP250 11.2 µM | CP252 8.91 µM | CP256 11.2 µM | CP260 3.55 µM | CP262 12 µM | CP265 7.08 µM

C[C@H](O)C(=O)Nc1c(I)c(C(=O)NC(CO)CO)c(I)c(C(=O)NC(CO)CO)c1I
inactive: all assays above

COc1ccc(C2C(=O)c3ccccc3C2=O)cc1
inactive: all assays above

COc1cc2c(cc1OC)C(C(C(=O)N(CCc1ccc(OC)c(OC)c1OC)CCc1ccc(OC)c(OC)c1OC)c1ccccc1)=NCC2 (stereo unspecified)
active: CP237 2 µM | CP238 6.31 µM | CP247 4.47 µM | CP250 7.08 µM | CP252 5.01 µM | CP256 5.62 µM | CP260 3.55 µM | CP262 9.53 µM | CP265 7.94 µM

Cc1c(C)n(Cc2ccccc2)c2ccc(C(=O)OCCN(C)C)cc12
not listed: CP266
inactive: all other assays above

CC(C)COC(=O)OCN1C(=O)CN(CCN2CC(=O)N(COC(=O)OCC(C)C)C(=O)C2)CC1=O
inactive: all assays above

C[C@]12CC[C@@H]3c4ccc(O)cc4CC[C@H]3[C@@H]1CC[C@@H]2O
inactive: all assays above

Cc1cc(N)c2cc(NC(=O)Nc3ccc4nc(C)cc(N)c4c3)ccc2n1
active: CP237 5.01 µM | CP238 12.6 µM | CP247 12.6 µM | CP250 11.2 µM | CP256 1.78 µM | CP260 5.62 µM | CP262 4.78 µM | CP265 7.08 µM
inactive: CP252

NC(=O)C(=O)N/N=C/c1ccc([N+](=O)[O-])o1
not listed: CP266
inactive: all other assays above

Oc1ccc(Cl)cc1Sc1cc(Cl)ccc1O
inactive: all assays above

C[C@@H](CN(C)C)CN1c2ccccc2Sc2ccccc21
inactive: all assays above

O=C(O)CCCCC(=O)O
inactive: all assays above

O=C1c2ccccc2C(=O)C1c1ccccc1
not listed: CP266
inactive: all other assays above

C[C@@H]1C(=O)NC2=Nc3cccc(Cl)c3CN21
inactive: all assays above

O=C1CCC(c2ccc(-n3ccnc3)cc2)=NN1
inactive: all assays above

Nc1ccc(C(=O)Nc2ccccc2N)cc1
inactive: all assays above

Cc1c(F)c(N2CCNC(C)C2)cc2c1c(=O)c(C(=O)O)cn2C1CC1 (stereo unspecified)
not listed: CP266
inactive: all other assays above

CN1C(CCl)Nc2cc(Cl)c(S(N)(=O)=O)cc2S1(=O)=O (stereo unspecified)
inactive: all assays above

O=C(OCCOCCO)c1ccccc1Nc1cccc(C(F)(F)F)c1
not listed: CP266
inactive: all other assays above

COC(=O)[C@@H]1CC2=CC(=O)CC[C@]2(C)[C@@]23O[C@@H]2C[C@@]2(C)[C@@H](CC[C@@]24CCC(=O)O4)[C@H]13
inactive: all assays above

CCCCCCCCCCCCCCCC[N+](C)(C)CC
active: CP237 4.47 µM | CP238 5.01 µM | CP247 4.47 µM | CP250 5.01 µM | CP252 5.01 µM | CP256 5.01 µM | CP260 2.82 µM | CP262 4.78 µM | CP265 5.01 µM | CP266 13.5 µM

CCCCCCc1ccc(O)cc1O
not listed: CP266
inactive: all other assays above
